Laboratory results as given in the supplement of paper PMC7156485.
Several values for one entry are separate records, joined by “and”; a condition that tells them apart may be missing. Equal values may be shown once.

Each molecule was assayed on TDF (assay: cell number relative to DMSO (% of DMSO); higher = more cells (less growth inhibition / toxicity)). Settings: concentration: 10 µM; 24 h.
How it was run: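 HCC1569 and TDF cells were seeded at 800 per well in 384-well plates in RPMI with 10% FBS and treated with compounds at 10 µM for 24 h at 37 °C, in triplicate. After fixation in 3.7% formaldehyde, cells were stained with a rabbit anti-H1.0 antibody, an AlexaFluor 647 secondary and DAPI, and six fields per well were imaged at ×10. H1.0 nuclear intensity or cell number is given as percent of the plate control, using the median of replicates, with HCC1569 values smoothed for positional effects.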
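Also: TDF denotes transformed human dermal fibroblasts of mesenchymal origin.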

**Q.** For `O=C(Nc1ccccc1)c1cc([N+](=O)[O-])ccc1Cl`, which cell number is on record?
**A.** 90.5

**Q.** Which cell number does the source give for `N#CC(=Cc1ccc(O)c(O)c1)C(=O)NCc1ccccc1` here?
**A.** 96

**Q.** `Cc1cccc(C=Cc2ccccc2)n1` was tested. Which cell number did it give?
**A.** 104

**Q.** `CC(C)[N+](C)(CCOC(=O)C1c2ccccc2Oc2ccccc21)C(C)C.[Br-]` [Propantheline bromide] was tested. Which cell number did it give?
**A.** 107

**Q.** How did the cell number turn out when `CC(C)(S)[C@H](N)C(=O)O` [L-Penicillamine] was run?
**A.** 102

**Q.** With `CCCCCCCCCCCCCCCC(=O)OC(CC(=O)O)C[N+](C)(C)C.[Cl-]` (racemic) [Palmitoyl-DL-Carnitine chloride] as the molecule, how does the cell number read?
**A.** 101

**Q.** For `O=C(OC1Cc2c(O)cc(O)cc2OC1c1cc(O)c(O)c(O)c1)c1cc(O)c(O)c(O)c1` (stereo not given) [Epigallocatechin gallate], which cell number is on record?
**A.** 97

**Q.** For `Cl.Clc1ccc2nsnc2c1NC1=NCCN1` [Tizanidine.HCl], which cell number is on record?
**A.** 116

**Q.** `FC(F)(F)c1cc(NC(=S)Nc2ccc(Br)cc2-c2nn[nH]n2)cc(C(F)(F)F)c1` was tested. Which cell number did it give?
**A.** 85.6

**Q.** `Oc1cc(O)c2c(c1)OC(c1ccc(O)c(O)c1)C(O)C2` (single isomer, unassigned; (+)) [(+)-Catechine] was tested. Which cell number did it give?
**A.** 105

**Q.** How did the cell number turn out when `Br.Br.N=C(N)SCCc1cccc(CCSC(=N)N)c1` [1,3-PBIT dihydrobromide] was run?
**A.** 113

**Q.** For `CC=C1C2C=C(C)CC1(N)c1ccc(=O)[nH]c1C2` (single isomer, unassigned; (-)) [(-)-Huperazine], which cell number is on record?
**A.** 100

**Q.** For `CCC(=O)OC1(C(=O)SCF)C(C)CC2C3CC(F)C4=CC(=O)C=CC4(C)C3(F)C(O)CC21C` (stereo not given), which cell number is on record?
**A.** 105

**Q.** `O=c1[nH]c2ccccc2c2ccccc12` [6(5H)-Phenanthridinone] was tested. Which cell number did it give?
**A.** 109

**Q.** Which cell number does the source give for `CCCCCCCCC=CCCCCCCCCC(=O)O` [10(Z)-Nonadecenoic acid] here?
**A.** 94.1

**Q.** How did the cell number turn out when `Cc1cc(Nc2nc(-c3ccccc3)nc3ccccc23)n[nH]1` [GSK-3 Inhibitor XIII] was run?
**A.** 46.1

**Q.** `CCCCCCCCCCCCCCCCCC(=O)NCC(COP(=O)([O-])OCC[N+](C)(C)C)OC` (racemic) [rac-2-Methoxy-3-octadecanamido-1-propylphosphocholine] was tested. Which cell number did it give?
**A.** 84.5

**Q.** For `Nc1sc2c(c1C(=O)c1ccc(Cl)cc1)CCCC2`, which cell number is on record?
**A.** 96.8

**Q.** With `O=C(NC(CO)C(O)c1ccc([N+](=O)[O-])cc1)C(Cl)Cl` (stereo not given) [Chloramphenicol] as the molecule, how does the cell number read?
**A.** 92.2

**Q.** Which cell number does the source give for `CC(C)NCC(O)COc1ccc(CC(N)=O)cc1` (stereo not drawn) [R(+)-Atenolol] here?
**A.** 109

**Q.** `CSc1ccc2c(c1)N(CCC1CCCCN1C)c1ccccc1S2` (stereo not given) [Thioridazine] was tested. Which cell number did it give?
**A.** 102

**Q.** How did the cell number turn out when `Clc1ccc2c(c1)CCc1cccnc1C2=C1CCNCC1` [Desloratadine] was run?
**A.** 102

**Q.** Which cell number does the source give for `Cc1ccc(C)c(-c2cc(C(F)(F)F)nn2-c2ccc(S(N)(=O)=O)cc2)c1` here?
**A.** 96.8

**Q.** For `c1ccc2c(-c3ccncc3)c[nH]c2c1` [Rho Kinase Inhibitor III, Rockout], which cell number is on record?
**A.** 106

**Q.** Which cell number does the source give for `COc1cc2c[n+](C)c3c4cc5c(cc4ccc3c2cc1OC)OCO5.[Cl-]` here?
**A.** 34.7

**Q.** With `Cc1ccccc1-n1c(Cn2nc(-c3cccc(O)c3)c3c(N)ncnc32)nc2cccc(C)c2c1=O` as the molecule, how does the cell number read?
**A.** 95.1

**Q.** For `N[C@H](C(=O)O)c1cccc(O)c1` [(S)-3-Hydroxyphenylglycine], which cell number is on record?
**A.** 99.7

**Q.** For `CSC(=N)N.CSC(=N)N.O=S(=O)(O)O` [S-Methylisothiourea hemisulfate], which cell number is on record?
**A.** 98.6

**Q.** Which cell number does the source give for `O=S(=O)(NCCNCC=Cc1ccc(Br)cc1)c1cccc2cnccc12` here?
**A.** 98.1 and 96.7

**Q.** Which cell number does the source give for `CN1CCCN=C1C=Cc1cccs1.O=C(O)c1cc2ccccc2c(Cc2c(O)c(C(=O)O)cc3ccccc23)c1O` [Pyrantel Pamoate] here?
**A.** 109

**Q.** Which cell number does the source give for `O=C(O)COC(=O)Cc1ccccc1Nc1c(Cl)cccc1Cl` [Aceclofenac] here?
**A.** 101

**Q.** How did the cell number turn out when `O=C(CCCCCCC(=O)Nc1ccccc1)NO` was run?
**A.** 95.7

**Q.** For `CN1c2cc3c(cc2N=C(c2ccc(C(=O)O)cc2)c2ccccc21)C(C)(C)CCC3(C)C`, which cell number is on record?
**A.** 88.5

**Q.** With `CC(O)CCCC(O)C=CC1C(O)CC(O)C1CC=CCCCC(=O)O` [19(R)-Hydroxy-prostaglandin F2a] as the molecule, how does the cell number read?
**A.** 101

**Q.** `O=[N+]([O-])c1cccc2c(Br)[nH]nc12` [3-Bromo-7-nitroindazole] was tested. Which cell number did it give?
**A.** 113

**Q.** `COc1cc(C(O)CO)ccc1OS(=O)(=O)[O-].[K+]` (stereo not given) [MHPG sulfate potassium] was tested. Which cell number did it give?
**A.** 105

**Q.** Which cell number does the source give for `C=C[C@]1(C)C[C@@H](OC(=O)CO)[C@]2(C)[C@H](C)CC[C@]3(CCC(=O)[C@H]32)[C@@H](C)[C@@H]1O` here?
**A.** 115

**Q.** For `COc1cc(C(=O)OCCCN2CCCN(CCCOC(=O)c3cc(OC)c(OC)c(OC)c3)CC2)cc(OC)c1OC` [Dilazep], which cell number is on record?
**A.** 93.1

**Q.** Which cell number does the source give for `CCCCCCCCC=CCCCCCCCC(=O)O` [9(E)-Octadecenoic acid] here?
**A.** 108

**Q.** How did the cell number turn out when `CC(CCc1ccccc1)NCC(O)c1ccc(O)c(C(N)=O)c1.Cl` (stereo not given) [Labetalol hydrochloride] was run?
**A.** 106
